Laboratory results from PubChem BioAssay AID602144 (Vanderbilt Specialized Chemistry Center, 2011).
Activity calls are given as the source filed them. Cut-off read from the data, not from the text of the source: active = remaining activity below about 50%; inactive = the rest.

The compounds below were run against Phospholipase D1 (Homo sapiens) (UniProt Q13393) (assay: PLD1 inhibitors in cells, Calu-1 cells, single concentration (AID 602144;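 note: tested at 200 nM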)). Settings: cellular PLD1 activity, hits give low values.
Chain of Phospholipase D1 (Homo sapiens) (Q13393 whole entry, looked up): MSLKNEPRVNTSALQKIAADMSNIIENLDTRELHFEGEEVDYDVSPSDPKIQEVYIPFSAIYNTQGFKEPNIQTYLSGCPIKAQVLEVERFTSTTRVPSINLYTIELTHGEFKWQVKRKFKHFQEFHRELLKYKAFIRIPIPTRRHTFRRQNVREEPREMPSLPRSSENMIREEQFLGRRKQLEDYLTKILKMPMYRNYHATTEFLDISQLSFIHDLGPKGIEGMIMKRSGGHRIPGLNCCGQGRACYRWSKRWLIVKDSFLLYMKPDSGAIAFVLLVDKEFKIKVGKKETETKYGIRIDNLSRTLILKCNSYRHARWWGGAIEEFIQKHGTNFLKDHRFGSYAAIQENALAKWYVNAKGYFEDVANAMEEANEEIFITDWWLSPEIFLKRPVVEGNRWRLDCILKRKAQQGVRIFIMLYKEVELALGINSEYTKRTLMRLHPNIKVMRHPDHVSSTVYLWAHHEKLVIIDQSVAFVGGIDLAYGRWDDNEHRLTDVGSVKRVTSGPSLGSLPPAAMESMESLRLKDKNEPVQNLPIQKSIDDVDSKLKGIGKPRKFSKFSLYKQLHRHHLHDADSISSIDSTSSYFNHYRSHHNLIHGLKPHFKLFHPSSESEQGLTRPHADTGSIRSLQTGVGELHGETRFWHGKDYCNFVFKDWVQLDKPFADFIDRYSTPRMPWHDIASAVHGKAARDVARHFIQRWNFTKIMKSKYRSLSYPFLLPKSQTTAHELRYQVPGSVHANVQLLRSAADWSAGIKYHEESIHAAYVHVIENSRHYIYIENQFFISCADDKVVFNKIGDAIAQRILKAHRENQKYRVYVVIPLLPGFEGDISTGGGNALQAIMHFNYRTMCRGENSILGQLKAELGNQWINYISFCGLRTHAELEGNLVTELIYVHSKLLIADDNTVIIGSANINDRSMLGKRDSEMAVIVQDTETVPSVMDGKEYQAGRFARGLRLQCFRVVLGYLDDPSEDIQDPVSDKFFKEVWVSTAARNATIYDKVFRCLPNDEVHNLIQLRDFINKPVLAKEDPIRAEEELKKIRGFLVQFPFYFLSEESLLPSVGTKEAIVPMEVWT
Chain of Phospholipase D1 (Homo sapiens) (Q13393 whole entry, looked up): as above

Compound | remaining activity
C[C@@H](CN1CC=C(n2c(=O)[nH]c3ccccc32)CC1)NC(=O)c1ccc2ccccc2c1 | 0.0151% (active)
COc1ccc(S(=O)(=O)NCCN2CCC(n3c(=O)[nH]c4ccccc43)CC2)cc1 | 140% (inactive)
Cc1cccc(NC(=O)NCCN2CCC(n3c(=O)[nH]c4ccccc43)CC2)c1 | 67.6% (inactive)
O=C(NCCN1CCC(n2c(=O)[nH]c3ccccc32)CC1)c1ccccc1-c1ccccc1 | 92.1% (inactive)
O=C(C1C[C@@H]1c1ccccc1)N1CCC2(CC1)C(=O)NCN2c1ccccc1 (stereo not given in full) | 86% (inactive)
O=C(NCCN1CC=C(n2c(=O)[nH]c3ccccc32)CC1)[C@H]1C[C@@H]1c1ccccc1 | 85.3% (inactive)
C[C@@H](CN1CCC(n2c(=O)[nH]c3ccccc32)CC1)NC(=O)Cc1cccs1 | 101% (inactive)
CC(C)[C@@H](CN1CCC(n2c(=O)[nH]c3ccccc32)CC1)NC(=O)c1ccc2ccccc2c1 | 84.6% (inactive)
O=C(NCCN1CCC2(CCc3ccccc32)CC1)c1ccc2ccccc2c1 | 124% (inactive)
COc1cccc(N2CCN(CCNC(=O)c3ccc4ccccc4c3)CC2)c1 | 77.7% (inactive)
C[C@@H](CN1CCC(c2nc3ccccc3[nH]2)CC1)NC(=O)C1CC1c1ccccc1 (stereo not given in full) | 87.4% (inactive)
Cc1ccc(C(=O)NCCN2CCN(c3ccccn3)CC2)cc1 | 111% (inactive)
O=c1[nH]c2ccccc2n1C1CCN(CCNS(=O)(=O)c2ccc(F)cc2)CC1 | 129% (inactive)
C[C@H](CN1CCC(n2c(=O)[nH]c3cc(Cl)ccc32)CC1)NC(=O)c1cc2ccccc2[nH]1 | 0.888% (active)
O=C(NCCN1CCC(n2c(=O)[nH]c3ccccc32)CC1)C(c1ccccc1)(c1ccccc1)c1ccccc1 | 99% (inactive)
Cc1cc(C)c(S(=O)(=O)NCCN2CCC(n3c(=O)[nH]c4ccccc43)CC2)c(C)c1 | 133% (inactive)
CC1(C)[C@@H]2CC[C@@]1(CS(=O)(=O)NCCN1CCC(n3c(=O)[nH]c4ccccc43)CC1)C(=O)C2 | 103% (inactive)
O=C(NCCN1CCC(n2nnc3ccccc32)CC1)C1CC1c1ccccc1 (stereo not given) | 52.7% (inactive)
O=C(NCCN1CCC(n2c(=O)[nH]c3ccccc32)CC1)Nc1ccccc1F | 102% (inactive)
O=C(NCCN1CCN(c2ncccn2)CC1)c1ccc(F)cc1 | 76.5% (inactive)

Compound | remaining activity
C[C@@H](CN1CCC2(CCc3ccccc32)CC1)NC(=O)c1ccc2ccccc2c1 | 91.4% (inactive)
CCCS(=O)(=O)NCCN1CCC(n2c(=O)[nH]c3ccccc32)CC1 | 120% (inactive)
O=C(CCCN1CCC(O)(c2ccc(Cl)cc2)CC1)c1ccc(F)cc1 | 80.1% (inactive)
O=C(NCCN1CCN(c2ccncc2)CC1)c1ccc(Cl)cc1 | 121% (inactive)
CC1(C)[C@H]2CC[C@]1(CS(=O)(=O)NCCN1CCC(n3c(=O)[nH]c4ccccc43)CC1)C(=O)C2 | 121% (inactive)
Cc1ccc(NC(=S)NCCN2CCC(n3c(=O)[nH]c4ccccc43)CC2)cc1 | 152% (inactive)
O=C(NCCN1CCC(n2c(=O)[nH]c3ccccc32)CC1)C1C=Cc2ccccc2C1 (stereo not given) | 33% (active)
C[C@@H](CN1CCC(c2nc3ccc(F)cc3[nH]2)CC1)NC(=O)[C@H]1CC1c1ccccc1 (stereo not given in full) | 88% (inactive)
O=C(NCCN1CCC2(CC1)CNc1ccccc12)c1ccc2ccccc2c1 | 43.9% (active)
O=C(NCCN1CCC2(CC1)CCN(c1ccccc1)C2=O)c1cnc2ccccc2c1 | 109% (inactive)
Cc1ccc(C(=O)NCCN2CCN(c3ncccn3)CC2)cc1 | 84.2% (inactive)
Cc1cccc(NC(=S)NCCN2CCC(n3c(=O)[nH]c4ccccc43)CC2)c1 | 148% (inactive)
O=C(NCCN1CCC(c2nc3ccccc3[nH]2)CC1)c1cnc2ccccc2c1 | 123% (inactive)
O=c1[nH]c2ccccc2n1C1CCN(CCNS(=O)(=O)c2ccccc2Br)CC1 | 112% (inactive)
O=C(NCCN1CCC2(C=Cc3ccccc32)CC1)[C@H]1C[C@@H]1c1ccccc1 | 107% (inactive)
CS(=O)(=O)N1CC2(CCN(CCNC(=O)c3ccc4ccccc4c3)CC2)c2ccccc21 | 136% (inactive)
O=C(NCCN1CCC(C(=O)NCCc2ccccn2)CC1)c1ccc2ccccc2c1 | 101% (inactive)
Cn1c(=O)n(C2CCN(CCNC(=O)c3ccc(F)cc3)CC2)c2ccccc21 | 84.4% (inactive)
O=C(NCCN1CCN(c2ncccn2)CC1)c1ccc(Cl)cc1 | 80.9% (inactive)
CC(C(=O)NCCN1CCC(n2c(=O)[nH]c3ccccc32)CC1)(c1ccccc1)c1ccccc1 | 104% (inactive)
